# Only some compounds are listed: those with a hit (about 1.1% of all), similar ones and a draw of the others.
# Mtb hypoxia rep: PubChem AID 1159583. fluorescence inhibition, % (test concentration not listed). M. tuberculosis hypoxia-regulated fluorescent reporter, fluorescence. actives 0.1% (n = 300,000); in the data active = fluorescence inhibition mostly above about 23%, no sharp cut-off; inactive = mostly below about 17%
# RN4220 kill: growth inhibition of S. aureus RN4220, primary screen, OD600; 16 h; inhibition, % (concentration not given with the values); actives 0.33% (n = 330,000); AID 1259311, 2017; in the data active = inhibition above about 85%;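 also: plate controls were untreated cells for no effect and reference antibiotic for full effect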
# PriA SSB inh: inhibitors of Klebsiella pneumoniae PriA binding to SSB C-terminal tail, primary screen, biochemical, AlphaScreen; AlphaScreen SSBct-PriA binding, biotinylated peptide; inhibition, % at 33 µM; actives 0.6% (n = 430,000); PriA–SSB C-terminal tail interaction (Klebsiella pneumoniae); AID 1272365, 2023; in the data active = inhibition mostly above about 37%, no sharp cut-off; inactive = mostly below about 20%;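 also: plate controls were negative control peptide for no effect and reference peptide for full effect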
# ugtP null kill: growth inhibition of ugtP-null S. aureus, primary screen, RN4220 ugtP deletion, OD600 | 16 h | growth inhibition, % (concentration not given with the values) | actives 0.54% (n = 330,000) | AID 1259309, 2017; in the data active = growth inhibition above about 68%;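 also: plate controls were untreated wells for no effect and antibiotic for full effect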
# * hit, by the source's call; · = not tested or not shown; ! = not active in a repeat.
SMILES,Mtb hypoxia rep,RN4220 kill,PriA SSB inh,ugtP null kill
Cn1c(SCC(=O)NCc2ccc(Cl)cc2)nc2c(-c3ccccc3)c[nH]c2c1=O,·,·,-9,·
Cc1cccnc1NC(=S)Nc1ncccc1C,7,6,5,7
CCCCCCn1c(=O)c(C(=O)Nc2cnccn2)c(O)c2ccccc21,·,35,-5,92*
Clc1ccc(-c2csc3ncnc(N4CCN(C/C=C/c5ccccc5)CC4)c23)cc1,·,·,-19,·
Oc1c(Br)cc(Br)c2cccnc12,·,·,-8,·
O=C(Nc1nc(-c2ccccn2)cs1)c1cccc(C(=O)Nc2nc(-c3ccccn3)cs2)n1,·,·,2,·
O=C(Cc1ccc2c(c1)OCO2)Nc1ccc(-c2nc3ccccc3s2)c(O)c1,·,·,-18,·
Cn1c(C(=O)c2ccccc2[N+](=O)[O-])nc2ccccc21,2,3,39*!,8
N#C/C(=C\c1ccc(O)c([N+](=O)[O-])c1)c1nc2ccccc2s1,·,·,29,·
O=c1c2nncn2c2cc(C(F)(F)F)ccc2n1CCNc1ncc(C(F)(F)F)cc1Cl,12,-1,-3,4
Cc1onc(-c2c(F)cccc2Cl)c1C(=O)Nc1ccc(Cl)c(S(=O)(=O)N(C)C)c1,3,-2,5,1
CCOC(=O)c1ccccc1NC(=O)Cn1cnc2nc(N3CCC[C@H](C(=O)NC)C3)sc2c1=O,·,·,-6,·
CCSc1ccccc1C(=O)N1CCC(Oc2ncccc2Cl)CC1,·,·,11,·
O=C(CCc1ccccc1)Nc1nc(CN2CCc3ccccc3C2)cs1,·,·,10,·
Cc1ccc(-c2nnc(NC(=O)c3ccc([N+](=O)[O-])o3)o2)c(C)c1,·,-3,-2,92*
N#CC1(Nc2ccccc2)C(=O)Nc2ccccc21 (configuration not stated),56*,-4,-10,-3
O=C(NCc1ccco1)c1ccccc1NS(=O)(=O)c1ccc(Cl)s1,·,64,9,53
O=C(NCCCn1ccnc1)C(=O)NCC1OCCN1S(=O)(=O)c1ccc(Cl)cc1 (configuration not stated),-4,5,61*,-1
CCCCCCc1nnc(NC(=O)OCC)s1,45*,3,-7,2
O=C(CCN1C(=O)C2C3C=CC(C4CC34)C2C1=O)Oc1cccc2cccnc12 (configuration not stated),-2,100*,7,98*
Cc1ccc(-c2nn(-c3ccccc3)cc2CO)cc1,12,-2,-10,-6
Cc1ccn(CC(=O)NN=Cc2cc([N+](=O)[O-])ccc2O)n1,3,93*,23,83*
O=C(Nc1nnc(C2=COCCO2)o1)c1cccc(Br)c1,3,92*,7,99*
C=C(C)CNC(=S)NNC(=O)CCn1c2ccc(Cl)cc2c2cc(Cl)ccc21,0,93*,-5,43
CN(C)C(=O)C1CCNCC1,·,·,39*,·
SMILES,Mtb hypoxia rep,RN4220 kill,PriA SSB inh,ugtP null kill
Cn1nc(C(=O)OCC(=O)NCCc2ccccc2)c2ccccc2c1=O,9,3,-8,12
Cc1c(Cl)ccc2sc(N(CC3CCCO3)C(=O)c3cccc(Cl)c3)nc12 (configuration not stated),·,·,-58,·
COc1ccc(NC(=S)Nc2ncccc2C)cc1OC,6,4,-3,-3
N#C/C(=C/c1ccc(F)cc1)C(N)=S,-4,0,4,-3
O=C(Oc1ccc(Cl)c2cccnc12)c1ccco1,13,91*,52*,5
NS(=O)(=O)c1ccc2c(c1)C(=O)c1ccccc1C2=O,·,·,11,·
O=C(NCc1nccc(N2CCOCC2)n1)c1ccccn1,·,·,-9,·
COc1ccc(OC)c2sc(N(CCN(C)C)C(=O)c3ccc4ccccc4c3)nc12,·,·,54*,·
CC(=O)Nc1ccc(Nc2nc(-c3ccccn3)cs2)cc1,·,·,90*,·
Cc1ccc(N=C2SC(C(=O)Nc3ccc(OC(F)(F)F)cc3)C(N)=C2C(=O)Nc2c(C)cc(C)cc2C)cc1 (configuration not stated),8,100*,17,100*
O=[N+]([O-])c1cc(F)c(N2CCc3ccccc3C2)cc1N1CCOCC1,·,·,75*,·
CCN(CC)CCN(C(=O)c1cc2ccccc2cc1OC)c1nc2ccc(F)cc2s1,-16,-10,47*!,-25
CCc1ccc2oc(-c3ccc(OC)cc3)cc(=Nc3c(C)n(C)n(-c4ccccc4)c3=O)c2c1,25,1,44*,0
Clc1ccc(C(Cn2ccnc2)OCc2c(Cl)cccc2Cl)c(Cl)c1 (configuration not stated),24,72,9,94*
Oc1cccc2c(NC(=S)Nc3ccc(SC(F)F)cc3)cccc12,9,26,48*,80
COC(=O)NC1(C(=O)Nc2nc(-c3ccccn3)cs2)CCCC1,·,·,95*,·
Cc1ccc(NC(=O)C(=O)NCc2cccs2)c([N+](=O)[O-])c1,·,·,56*,·
NC(=O)N/N=C1/CCCC1c1ccccn1 (configuration not stated),·,·,67*,·
O=C(COC(=O)c1cccc(O)c1)Nc1nnc(-c2ccccc2)o1,7,9,43*,1
CCCCOc1ccc(CN=C(N)N)cc1Cl,7,5,-14,100*
Cc1ccccc1NC(=O)C1Cc2ccccc2CN1S(=O)(=O)c1cccs1 (configuration not stated),·,·,-4,·
CCOc1ccc(NC(=O)CSc2nccn2C)cc1,19,1,5,1
Cc1ccc(S(=O)(=O)Nc2nc3ccc(S(C)(=O)=O)cc3s2)cc1,2,5,40*,1
CCOC(=O)c1sc(=NC(=O)c2ccc(N3C(=O)CCC3=O)cc2)n(C)c1C,·,·,-3,·
Cc1ccc(-c2nc(C#N)c(N3CCCC3)o2)cc1,·,·,49,·
SMILES,Mtb hypoxia rep,RN4220 kill,PriA SSB inh,ugtP null kill
C=C1c2c(Cl)ccc(O)c2C(O)=C2C(=O)[C@]3(O)C(O)=C(C(N)=O)C(=O)C(N(C)C)C3C(O)C12 (some centres not stated),·,100*,·,100*
CSC1CC2CCC(C1)N2C(=O)c1ccsc1 (configuration not stated),·,·,94*,·
COc1ccccc1/C=C1\SC(=S)N(NS(=O)(=O)c2ccc(C)cc2)C1=O,-19,96*,-1,81
O=C(Nc1ccc(Cl)cc1)c1ccc(N2C(=O)c3ccccc3C2=O)cc1,·,·,-5,·
CNC(=O)C(=O)Nc1cc(C)cc(C)c1,·,·,-19,·
Oc1ccccc1-c1nc2ccccc2nc1-c1ccccc1,-10,5,24,12
O=C(COC(=O)c1ccc2c(c1)OCCO2)Nc1cccc(S(=O)(=O)N2CCOCC2)c1,18,8,-7,14
c1ccc(-c2noc(-c3ccccc3-c3ccccc3)n2)cc1,·,-9,-64,95*
Cc1ccnc(Nc2nc(-c3ccc(O)cc3)cs2)c1,8,4,1,1
Cc1cc(-n2nnc(C(=O)NCc3cccs3)c2C)ccc1F,·,·,-15,·
CCCN1CCCc2cc(CCNS(=O)(=O)c3cc(F)ccc3F)ccc21,·,·,68*,·
COc1cccc(C(=O)Nc2ccccc2N2CCCC2)c1,14,5,-2,-7
Cc1ccnc2c1ccc1cccnc12,·,-6,103*,6
O=C(Nc1ccccc1)c1ccccc1NS(=O)(=O)c1ccc(Cl)s1,7,87*,7,92*
O=C(c1cc2ccccc2[nH]1)N(CCc1cccs1)Cc1ccco1,·,·,-5,·
Cc1ccc(CNc2nc3ccccc3n3cnnc23)cc1,6,2,98*,10

# Assay outcomes: PubChem BioAssay, several laboratories
